In all, about 39,000 compounds went through this assay and about 3,300 (8.5%) were called active. Only a selection was taken, and actives are over-represented in it overall.

Drawing on the antibiotic and cytotoxicity screens of Wong et al. (2023), this text covers cytotoxicity call for 75 molecules.

For the test, the system named is HepG2. Briefly: cytotoxicity call (relative viability < 0.9). Particulars: 10 µM.
As for `C[C@@H]1CN([C@H](C)CO)C(=O)c2cccc(NC(=O)Nc3ccc(F)cc3)c2O[C@@H]1CN(C)Cc1ccc(C(F)(F)F)cc1`, the cytotoxicity call is “inactive”.
Take `C[C@@H]1CN([C@H](C)CO)C(=O)c2cc(NS(=O)(=O)c3ccc(F)cc3)ccc2O[C@H]1CN(C)S(=O)(=O)c1cn(C)cn1`: the cytotoxicity call was “active”.
Regarding `C[C@@H]1CN([C@H](C)CO)C(=O)c2cc(NC(=O)Nc3ccc4c(c3)OCO4)ccc2O[C@@H](C)CCCCO[C@@H]1CN(C)Cc1ccc(C(F)(F)F)cc1`, the cytotoxicity call is “inactive”.
Turning to `Cc1ccc(S(=O)(=O)Nc2ccc3c(c2)C(=O)N([C@@H](C)CO)C[C@@H](C)[C@@H](CN(C)S(=O)(=O)c2ccc(Cl)cc2)OCCCC[C@@H](C)O3)cc1`, the cytotoxicity call is “inactive”.
As to `Cc1noc(C)c1NC(=O)Nc1ccc2c(c1)C(=O)N([C@@H](C)CO)C[C@@H](C)[C@H](CN(C)Cc1ccc(Oc3ccccc3)cc1)O2`, the cytotoxicity call was “inactive”.
`Cc1noc(C)c1NC(=O)N(C)C[C@@H]1Oc2ccc(NC(=O)NC(C)C)cc2CC(=O)N([C@@H](C)CO)C[C@@H]1C`: the cytotoxicity call is “inactive”.
In the case of `Cc1ccc(S(=O)(=O)N2C[C@@H](O)COC[C@H]3O[C@H](CC(=O)N[C@@H]4CCN(Cc5ccccc5)C4)CC[C@@H]32)cc1` it was “inactive”; in that of `C[C@H](CO)N1C[C@H](C)[C@H](CN(C)Cc2ccncc2)Oc2ccc(NC(=O)c3ccncc3)cc2C1=O`, “inactive”; in that of `C[C@@H]1CN([C@@H](C)CO)C(=O)c2c(c3ccccc3n2C)-c2ccccc2CO[C@H]1CN(C)Cc1ccc2c(c1)OCCN2C`, “active”.
For `CCOC(=O)[C@H]1C/C=C/C[C@H](C(=O)OCC)C(=O)O[C@H]2[C@@H](OC)O[C@H](CO)[C@@H](OC(=O)Nc3ccccc3)[C@@H]2OC1=O`, the cytotoxicity call was “inactive”.
As for `Cc1noc(C)c1NC(=O)Nc1ccc2c(c1)C(=O)N([C@H](C)CO)C[C@@H](C)[C@H](CN(C)C(=O)Nc1ccc(C(F)(F)F)cc1)OCCCC[C@@H](C)O2`, the cytotoxicity call was “inactive”.
Regarding `COc1ccc(CN(C)C[C@H]2OCCCC[C@@H](C)Oc3ccc(NC(=O)Nc4ccc(OC)cc4)cc3C(=O)N([C@@H](C)CO)C[C@H]2C)cc1`, the cytotoxicity call is “active”.
Turning to `Cc1noc(C)c1NC(=O)Nc1ccc2c(c1)C(=O)N([C@H](C)CO)C[C@H](C)[C@@H](CN(C)C(=O)Nc1cccc3ccccc13)OCCCC[C@H](C)O2`, the cytotoxicity call is “inactive”.
Regarding `C[C@H]1CN([C@@H](C)CO)S(=O)(=O)c2ccc(C#Cc3ccncc3)cc2O[C@H]1CN(C)C(=O)C1CCOCC1`, the cytotoxicity call was “active”.
As for `C[C@@H]1CN([C@H](C)CO)C(=O)c2cccc(NC(=O)Nc3ccc(C(F)(F)F)cc3)c2O[C@H]1CN(C)C(=O)NC1CCCCC1`, the cytotoxicity call is “active”.
In the case of `CCCC(=O)Nc1ccc2c(c1)OC[C@H](C)N(Cc1ccc(-c3ccccn3)cc1)C[C@@H](C)[C@H](OC)CN(C)C2=O` it was “inactive”; in that of `COc1ccc(S(=O)(=O)Nc2ccc3c(c2)C(=O)N([C@H](C)CO)C[C@@H](C)[C@@H](CN(C)S(=O)(=O)c2ccc(Cl)cc2)OCCCC[C@@H](C)O3)cc1`, “inactive”; in that of `C[C@@H]1CCCCO[C@@H](CN(C)CC2CCCCC2)[C@H](C)CN([C@H](C)CO)C(=O)c2cc(NS(=O)(=O)c3ccc(Cl)cc3)ccc2O1`, “active”.
With `C[C@@H]1CN([C@@H](C)CO)C(=O)Cc2cc(NS(=O)(=O)c3ccccc3)ccc2O[C@@H]1CN(C)Cc1ccc(Cl)c(Cl)c1`, the cytotoxicity call is “active”.
`C[C@@H](NC(=O)[C@@H]1CCCC[C@H]1C(=O)O)c1ccccc1.C[C@@H](NC(=O)[C@H]1CCCC[C@H]1C(=O)O)c1ccccc1`: the cytotoxicity call is “inactive”.
`C[C@@H]1CN([C@H](C)CO)C(=O)c2c(c3ccccc3n2C)-c2ccccc2CO[C@H]1CN(C)Cc1ccc(Oc2ccccc2)cc1`: the cytotoxicity call is “inactive”.
For the molecule `CSc1nc(C)cc(OCCO)n1`, the cytotoxicity call is “inactive”.
Take `C[C@@H]1CCCCO[C@@H](CN(C)C(=O)Nc2ccc3c(c2)OCO3)[C@H](C)CN([C@@H](C)CO)C(=O)c2cc(NC(=O)CCC(F)(F)F)ccc2O1`: the cytotoxicity call was “inactive”.
In the case of `C[C@@H]1CN([C@@H](C)CO)C(=O)c2cc(-c3ccc(C(=O)N(C)C)cc3)cnc2O[C@@H]1CN(C)C(=O)CN(C)C` it was “inactive”; in that of `COc1ccc(C#Cc2ccc3c(c2)O[C@@H](CN(C)C(=O)c2ccccn2)[C@H](C)CN([C@@H](C)CO)S3(=O)=O)cc1`, “inactive”.
`C[C@@H]1CN([C@H](C)CO)S(=O)(=O)c2ccc(C#Cc3ccncc3)cc2O[C@H]1CN(C)C(=O)Nc1ccc2c(c1)OCO2`: the cytotoxicity call is “inactive”.
In the case of `C[C@@H]1CCCCO[C@H](CN(C)C(=O)Nc2ccc(F)cc2)[C@H](C)CN([C@@H](C)CO)C(=O)c2cc(NS(=O)(=O)c3ccc(F)cc3)ccc2O1` it was “inactive”.
In the case of `COc1ccc2c3c([nH]c2c1)[C@H](CO)N(C[C@]13CCN(CC1)C(=O)c1ccccc1F)C(=O)Nc1ccc(cc1)F` it was “inactive”; in that of `CNC(=O)C(=O)NC[C@H]1OCCN1S(=O)(=O)c1ccccc1`, “inactive”; in that of `C[C@@H]1CN([C@@H](C)CO)C(=O)c2cc(NC(=O)Nc3ccccc3)ccc2O[C@@H]1CN(C)Cc1ccc(-c2ccccc2)cc1`, “active”.
For the molecule `C[C@@H]1CN([C@H](C)CO)C(=O)c2cc(NS(=O)(=O)c3ccc(F)cc3)ccc2O[C@H]1CN(C)Cc1ccc(-c2ccccc2)cc1`, the cytotoxicity call is “active”.
For the molecule `NC(Cc1cc(I)c(Oc2ccc(O)c(I)c2)c(I)c1)C(=O)[O-].[Na+]` [LIOTHYRONINE (L- isomer) SODIUM ], the cytotoxicity call was “active”.
As to `COc1cc(C(=O)O[C@H]2CC[C@@]3(C)[C@@H]4CC[C@H]5[C@]6(O)C[C@H](O)[C@@]7(O)[C@@H](CN8C[C@@H](C)CC[C@H]8[C@@]7(C)O)[C@]6(O)C[C@@]53O[C@@]24O)cc(OC)c1OC`, the cytotoxicity call was “inactive”.
With `CN(C)c1nc(SCC(N)=O)nc(N(C)C)n1`, the cytotoxicity call was “inactive”.
For `C[C@@H]1CN([C@H](C)CO)C(=O)Cc2cc(NC(=O)Cn3cnnn3)ccc2O[C@H]1CN(C)C(=O)NC1CCCCC1`, the cytotoxicity call is “inactive”.
Then `CON=C(C(=O)N[C@@H]1C(=O)N2C(C(=O)O)=C(CSc3nc(=O)c(O)nn3C)CS[C@H]12)c1csc(N)n1`, with “inactive”; and `C[C@@H]1CN([C@@H](C)CO)C(=O)c2cc(NC(=O)Nc3ccc(C(F)(F)F)cc3)ccc2O[C@@H]1CN(C)Cc1ccc(-c2ccccc2)cc1`, with “active”.
On to `CC(C)NC(=O)N(C)C[C@H]1Oc2ccc(NS(=O)(=O)c3ccc(F)cc3)cc2C(=O)N([C@@H](C)CO)C[C@H]1C`, for which the cytotoxicity call is “inactive”.
Regarding `C[C@H](CO)N1C[C@H](C)[C@@H](CN(C)C(=O)c2ccc3c(c2)OCO3)Oc2ncc(C3=CCCC3)cc2C1=O`, the cytotoxicity call is “inactive”.
`COc1ccc2c3c([nH]c2c1)[C@H](CO)N(CC1CCCCC1)C[C@]13CCN(CC1)C(=O)Nc1cccc(c1)F`: the cytotoxicity call was “inactive”.
`O=C(O)C[C@@H]1C=C[C@@H](NC(=O)c2ccncc2)[C@H](CO)O1`: the cytotoxicity call is “inactive”.
With `COc1ccc2c3c([nH]c2c1)[C@H](CO)N(C[C@]13CCN(CC1)C(=O)Nc1cccc(c1)F)C(=O)c1ccc(cc1)F`, the cytotoxicity call is “inactive”.
Then `COC(=O)C[C@H]1CC[C@@H]2[C@H](COC[C@@H](O)CN2S(=O)(=O)c2cn(C)cn2)O1`, with “inactive”; and `C[C@@H]1CN([C@H](C)CO)C(=O)c2cc(NC(=O)NC3CCCCC3)ccc2O[C@H]1CN(C)Cc1ccc(Cl)c(Cl)c1`, with “inactive”.
Regarding `C[C@@H]1CN([C@@H](C)CO)C(=O)c2cccc(NC(=O)C3CCCCC3)c2O[C@@H]1CN(C)Cc1ccc(C(=O)Nc2ccccc2N)cc1`, the cytotoxicity call is “active”.
Regarding `C[C@H](CO)N1C[C@H](C)[C@@H](CN(C)C(=O)NC2CCCCC2)OCCCC[C@H](C)Oc2ccc(NC(=O)Nc3ccccc3)cc2C1=O`, the cytotoxicity call was “inactive”.
In the case of `C[C@H]1CN([C@@H](C)CO)C(=O)c2cc(NC(=O)Cc3cn(C)c4ccccc34)ccc2O[C@@H]1CN(C)Cc1ccc(C(=O)Nc2ccccc2N)cc1`, the cytotoxicity call was “inactive”.
`C[C@@H]1CN([C@H](C)CO)C(=O)Cc2cc(NS(=O)(=O)c3cccs3)ccc2O[C@H]1CN(C)Cc1ccc(Cl)c(Cl)c1`: the cytotoxicity call is “inactive”.
`Cc1noc(C)c1S(=O)(=O)N(C)C[C@H]1Oc2ccc(NS(=O)(=O)c3cccs3)cc2CC(=O)N([C@@H](C)CO)C[C@H]1C`: the cytotoxicity call is “inactive”.
As for `C[C@@H]1CN([C@@H](C)CO)C(=O)c2cccc(NC(=O)c3ccc(-c4nccs4)cc3)c2O[C@H]1CN(C)S(=O)(=O)c1ccc(Cl)cc1`, the cytotoxicity call is “inactive”.
For the molecule `COC(=O)Nc1nc2ccc(Sc3ccccc3)cc2[nH]1`, the cytotoxicity call is “active”.
Regarding `C[C@@H]1CCCCO[C@@H](CN(C)C(=O)Nc2ccccc2)[C@@H](C)CN([C@@H](C)CO)C(=O)c2cc(NC(=O)Nc3ccc(C(F)(F)F)cc3)ccc2O1`, the cytotoxicity call was “active”.
As to `C[C@@H]1CN([C@@H](C)CO)C(=O)c2cc(NC(=O)CCC(F)(F)F)ccc2O[C@@H](C)CCCCO[C@H]1CN(C)C(=O)Nc1cccc2ccccc12`, the cytotoxicity call is “inactive”.
With `CNC(=O)[C@H]1O[C@H](n2cnc3c(NCc4cccc(I)c4)nc(Cl)nc32)[C@@H](O)[C@@H]1O`, the cytotoxicity call is “inactive”.
For `CC(C)NCCCn1c(Sc2cc3c(cc2I)OCO3)nc2c(N)ncnc21`, the cytotoxicity call is “active”.
In the case of `C[C@@](Cc1ccccc1)(NC(=O)CN)c1ccccc1`, the cytotoxicity call was “inactive”.
Regarding `C[C@@H]1CN([C@H](C)CO)C(=O)c2cc(C#CCN(C)C)cnc2O[C@@H]1CN(C)C(=O)Nc1cccc(F)c1`, the cytotoxicity call was “inactive”.
Take `Cc1noc(C)c1NC(=O)Nc1ccc2c(c1)CC(=O)N([C@H](C)CO)C[C@@H](C)[C@@H](CN(C)S(C)(=O)=O)O2`: the cytotoxicity call was “inactive”.
As to `C=CCC[C@@H](Cc1ccc(F)cc1)C(=O)O[C@H](CNC(=O)[C@H](CC=C)CC(=O)N(CCO)Cc1ccccc1)c1ccccc1`, the cytotoxicity call was “inactive”.
With `COc1ccc(CN(C)C[C@@H]2OCCCC[C@@H](C)Oc3ccc(NC(=O)Nc4ccc5c(c4)OCO5)cc3C(=O)N([C@@H](C)CO)C[C@H]2C)cc1`, the cytotoxicity call was “active”.
Regarding `C[C@H](CO)N1C[C@H](C)[C@H](CN(C)C(=O)Nc2cccc3ccccc23)OCCCC[C@H](C)Oc2ccc(NS(=O)(=O)c3cccs3)cc2C1=O`, the cytotoxicity call is “inactive”.
Then `C[C@H](CO)N1C[C@H](C)[C@H](CN(C)C(=O)Nc2ccccc2)Oc2c(NC(=O)c3ccc(-c4nccs4)cc3)cccc2C1=O`, with “inactive”; and `C[C@H]1CN([C@@H](C)CO)C(=O)c2cccc(NS(=O)(=O)c3cn(C)cn3)c2O[C@H]1CN(C)CC1CCCCC1`, with “inactive”; and `C[C@@H]1CCCCO[C@H](CN(C)Cc2ccncc2)[C@H](C)CN([C@H](C)CO)C(=O)c2cc(NC(=O)c3ccccc3)ccc2O1`, with “inactive”.
Consider `C[C@@H]1CCCCO[C@H](CN(C)S(=O)(=O)c2ccc(Cl)cc2)[C@H](C)CN([C@@H](C)CO)C(=O)c2cc(NC(=O)Nc3ccc4c(c3)OCO4)ccc2O1`, for which the cytotoxicity call was “active”.
In the case of `Cc1ccc(S(=O)(=O)Nc2ccc3c(c2)C(=O)N([C@H](C)CO)C[C@@H](C)[C@H](CN(C)CC2CCCCC2)OCCCC[C@@H](C)O3)cc1`, the cytotoxicity call is “inactive”.
For `C[C@H](CO)N1C[C@H](C)[C@@H](CN(C)C(=O)Nc2ccccc2)Oc2ccc(NC(=O)CCCCCC(=O)Nc3ccccc3N)cc2CC1=O`, the cytotoxicity call was “inactive”.
With `C[C@@H]1CN([C@H](C)CO)C(=O)c2cc(NS(=O)(=O)c3ccccc3)ccc2O[C@@H](C)CCCCO[C@H]1CN(C)C(=O)Nc1ccc(C(F)(F)F)cc1`, the cytotoxicity call is “inactive”.
In the case of `CC(=O)Nc1ncc([N+](=O)[O-])s1` it was “inactive”; in that of `O=C1CN(S(=O)(=O)Cc2ccccc2)C[C@H]2[C@@H](c3ccc(C#Cc4cccc(F)c4)cc3)[C@@H](CO)N12`, “inactive”; in that of `COC1=C(OC)C(=O)C(CCCCCCCCCCO)=C(C)C1=O`, “active”.
In the case of `C[C@@H]1CN([C@H](C)CO)C(=O)c2cc(NC(=O)Nc3ccc(C(F)(F)F)cc3)ccc2O[C@@H](C)CCCCO[C@H]1CN(C)S(=O)(=O)c1ccc(Cl)cc1` it was “inactive”.
For the molecule `COc1ccc(NC(=O)N(C)C[C@@H]2OCCCC[C@@H](C)Oc3ccc(NC(=O)C4CCCCC4)cc3C(=O)N([C@@H](C)CO)C[C@@H]2C)cc1`, the cytotoxicity call is “inactive”.
As to `C[C@H]1CN([C@@H](C)CO)C(=O)c2cccc(NS(=O)(=O)c3ccc(F)cc3)c2O[C@@H]1CN(C)Cc1ccncc1`, the cytotoxicity call was “inactive”.
For `COc1ccc2c3c(n(c2c1)C)[C@H](CO)N(C[C@]13CCN(CC1)S(=O)(=O)c1ccccc1)C(=O)c1cccnc1`, the cytotoxicity call was “inactive”.
